We go through eight compounds from PubChem BioAssay (Tox21).

SMILES strings stand for the structures. Values without a mark were called inactive. Inconclusive results are not listed. Activity calls are given as the source filed them. Unless noted, calls follow the shape of the dose curve; as a rule, active = well fitted curve in the direction sought with a large enough effect in the repeat runs; inconclusive = weak or mixed curves; inactive = no such curve, though single readings can be large; an effect the other way counts as inactive or inconclusive.

Assay [1] is described as follows: qHTS assay to identify small molecule antagonists of the sonic hedgehog signaling (Shh) pathway (AID 1259369; calls by dose curve; also: nearly all actives have a fitted effect of over 45% in size). In a few lines:
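Read-out is luminescence from a firefly luciferase gene controlled by the Gli1 response element, in 3T3Gli1-Luc cells pre-incubated 4hr then exposed to compounds and conditioned medium for 24hr.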
(qHTS replaces the single test concentration by a dilution series.)

A short description of assay [2]: qHTS assay to identify small molecule agonists of the androgen receptor (AR) signaling pathway in the presence of an antagonist - cell viability counter screen (AID 1259379).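 Also: MDA-kb2 human breast cancer cells carrying an MMTV luciferase reporter; series mostly up to about 92 µM; nearly all actives have a fitted effect of over 25% in size.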 In a few lines:
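Each compound was tested at 15 concentrations on MDA-kb2 cells in the presence of 3.0uM nilutamide. Viability was measured by CellTiter-Fluor fluorescence after a 16 hr incubation at 37C in a CO2-free atmosphere.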

A short description of assay [3]: qHTS assay to identify small molecule agonists of the estrogen receptor beta (ER-beta) signaling pathway - cell viability counter screen (AID 1259380). Also: nearly all actives have a fitted effect of over 30% in size. The essentials: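 Compounds dissolved in DMSO were pin-transferred onto ER-beta-UAS-bla HEK293T cells that had settled 6 hr, and exposure ran 16 hr at 37C. Following the reporter read, CellTiter-Glo luminescence after 30 min at room temperature indicated cytotoxicity.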

Assay [4] is described as follows: qHTS assay to identify small molecule antagonists of the estrogen receptor beta (ER-beta) signaling pathway - cell viability counter screen (AID 1259382). Also: series mostly up to about 92 µM; nearly all actives have a fitted effect of over 55% in size. The essentials:
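CellTiter-Glo ATP luminescence measured after the LiveBLAzer read in the same wells; ER-beta-UAS-bla HEK293T cells, 16 hr compound treatment with 1nM 17-beta-estradiol agonist at 37C, 5% CO2.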

Assay [5] in a line: qHTS assay to identify small molecule agonists or antagonists of the thyroid stimulating hormone receptor (TSHR) signaling pathway - wild type cell line counter screen (AID 1259384; calls by dose curve). In a few lines:
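Wild-type HEK293 cells were plated 18 h at 37 C/5% CO2, pin-dosed with compound plus Ro20-1724 medium, held 30 min at room temperature, then given cAMP-d2 and anti-cAMP-cryptate; fluorescence was read after 1 h. Fifteen concentrations, triplicate.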

In assay [6] the target is Thyrotropin receptor (Homo sapiens) (UniProt P16473). In words: qHTS assay to identify small molecule antagonists of the thyroid stimulating hormone receptor (TSHR) signaling pathway (AID 1259385; calls by dose curve; also: nearly all actives have a fitted effect of over 20% in size). In a few lines:
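TSHR-HEK293 cells were plated and held 18 h at 37C/5% CO2, then given compound plus Ro20-1724 and stimulated with TSH at 1.5 ng/mL final. After 30 min at room temperature, cAMP was detected with cAMP-d2/anti-cAMP-cryptate (1 h) by fluorescence.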

A short description of assay [7]: qHTS assay to identify small molecule agonists of the estrogen receptor alpha (ER-alpha) signaling pathway in the presence of an antagonist - cell viability counter screen (AID 1259386).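 Also: series mostly up to about 92 µM; cells exposed to compounds for 22 h at 37 °C before the viability read; nearly all actives have a fitted effect of over 30% in size.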 In a few lines:
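Using estrogen-depleted VM7Luc4E2 cells, the 15-concentration compound series was applied together with 10.0nM ICI-182,780 and incubated 22hr at 37C/5% CO2. Cell viability was then scored by CellTiter-Fluor.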

The target of assay [8] is Progesterone receptor (Homo sapiens) (UniProt P06401). Briefly: qHTS assay to identify small molecule agonists of the progesterone receptor (PR) signaling pathway (AID 1346784; calls by dose curve; also: nearly all actives have a fitted effect of over 30% in size). The essentials:
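Agonist qHTS: compounds pinned onto 3,000 PR-UAS-bla HEK 293T cells per well in charcoal-stripped serum medium, 16hr at 37C, then beta-lactamase activity measured by LiveBLAzer FRET fluorescence after 2 hours at room temperature.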

For assay [9] the target is unchanged. In words: qHTS assay to identify small molecule antagonists of the progesterone receptor (PR) signaling pathway (AID 1346795; active = well fitted inhibition curve with a large enough effect in the signal ratio in the repeat runs, not every such curve was filed as active; the % refers to the signal ratio; also: potency is read from the fitted curve at half-maximal effect). In a few lines:
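Antagonist mode with agonist R5020 at 1 nM final and 16 hr incubation at 37C. Reporter was beta-lactamase driven by UAS in HEK293T (PR-UAS-bla), 2% charcoal-stripped serum; signal from LiveBLAzer FRET substrate, 2 hr at room temperature.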

The nature of assay [10]: qHTS assay to identify small molecule antagonists of the progesterone receptor (PR) signaling pathway - cell viability counter screen (AID 1346798). Also: series mostly up to about 92 µM; nearly all actives have a fitted effect of over 50% in size. The essentials: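 Cytotoxicity read as CellTiter-Glo luminescence (30 min, room temperature) in the same wells as the beta-lactamase readout. HEK293T PR-UAS-bla cells in charcoal-stripped 2% FBS received compound and R5020, then 16 h at 37C, 5% CO2.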

Assay [11] can be described thus: qHTS assay to identify small molecule agonists of the progesterone receptor (PR) signaling pathway - cell viability counter screen (AID 1346799; calls by dose curve; also: nearly all actives have a fitted effect of over 45% in size). The essentials:
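Cytotoxicity measured by CellTiter-Glo luminescence (30 min, RT) in the same wells as the PR beta-lactamase agonist read. Those HEK293T cells had 16 h compound treatment at 37 C in 2% charcoal-stripped FBS medium.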

Assay [12] is described as follows: qHTS assay to identify small molecule antagonists of the TGF-beta/Smad signaling pathway - cell viability counter screen (AID 1346824). Also: nearly all actives have a fitted effect of over 50% in size. In a few lines:
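SBE-bla HEK 293T cells were plated overnight at 37 C, then given compounds in DMSO plus TGF-beta1 (added as 0.25 ng/mL solution) for 5 hr. After the bla read, CellTiter-Glo was added to the same wells and luminescence read after 30 min at room temperature.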

A short description of assay [13]: qHTS assay to identify small molecule agonists of the TGF-beta/Smad signaling pathway - cell viability counter screen (AID 1346829). Also: top concentration of the series differs between compounds; nearly all actives have a fitted effect of over 45% in size. The essentials:
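Luminescence from CellTiter-Glo, read after a 30 min room-temperature incubation, gives cell viability of SBE-bla HEK 293T cells treated 5 hr with compounds at 37 C.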

Assay [14] has as its target Thyrotropin-releasing hormone receptor (Homo sapiens) (UniProt P34981). Briefly: qHTS assay to identify small molecule antagonists of the thyrotropin-releasing hormone receptor (TRHR) signaling pathway (AID 1346877; active = well fitted inhibition curve with a large enough effect in the repeat runs, not every such curve was filed as active; also: series mostly up to about 51 µM). In a few lines:
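Calcium signal in dye-loaded TRHR/HEK293 cells; compounds added 5 min before TRH (1 nM final); fluorescence monitored 3 min at 1 s steps.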

Assay [15] shares this target. In words: qHTS assay to identify small molecule agonists of the thyrotropin-releasing hormone receptor (TRHR) signaling pathway (AID 1346891; calls by dose curve; also: series mostly up to about 58 µM). The essentials:
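Agonist-mode intracellular calcium readout: kinetic fluorescence over 3 min at 1 s intervals after compound addition to TRHR-HEK293 cells (18 h seeded, 2 h dye-loaded at 37 C). Fifteen concentrations, triplicates.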

For assay [16], the target named is Estrogen receptor beta (Homo sapiens) (UniProt Q92731). In words: qHTS assay to identify small molecule agonists of the estrogen receptor beta (ER-beta) signaling pathway (AID 1259377; active = well fitted activation curve with a large enough effect in the signal ratio in the repeat runs, not every such curve was filed as active; the % refers to the signal ratio). In a few lines:
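Ratiometric beta-lactamase FRET read-out came after 2 h substrate loading at room temperature. It followed 16 h compound treatment at 37C of GripTite HEK293T cells carrying a UAS-bla reporter, plated in 2% charcoal-stripped FBS medium.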

Assay [17] addresses Estrogen receptor (Homo sapiens) (UniProt P03372). In words: qHTS assay to identify small molecule agonists of the estrogen receptor alpha (ER-alpha) signaling pathway in the presence of an antagonist (AID 1259383; calls by dose curve; also: top concentration of the series differs between compounds; nearly all actives have a fitted effect of over 15% in size). The essentials:
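Luminescent ERE-luciferase reporter, VM7Luc4E2 cells (endogenous ER-alpha); 10.0nM ICI-182,780 final; 15-point compound titration; 22hr at 37C; ONE-Glo, 30min RT.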

Assay [18] can be described thus: qHTS assay to identify small molecule agonists of the TGF-beta/Smad signaling pathway (AID 1346859; active = well fitted activation curve with a large enough effect in the signal ratio in the repeat runs, not every such curve was filed as active; the % refers to the signal ratio; also: series mostly up to about 77 µM). In a few lines:
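Fluorescence (ex 405 nm; em 460 and 530 nm) was read 2 h after LiveBLAzer FRET substrate at RT. The preceding compound treatment of overnight-plated SBE-bla HEK293T cells lasted 5 h at 37 C.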

Assay [19] deals with Estrogen receptor beta (Homo sapiens) (UniProt Q92731). Briefly: qHTS assay to identify small molecule antagonists of the estrogen receptor beta (ER-beta) signaling pathway (AID 1259378; active = well fitted inhibition curve with a large enough effect in the signal ratio in the repeat runs, not every such curve was filed as active; the % refers to the signal ratio). In a few lines:
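ER-beta-UAS-bla HEK293T (GripTite) cells in 2% charcoal-stripped FBS medium were preincubated 6 hr at 37C, dosed with compound, then stimulated with 1 nM E2 (final) for 16 hr; beta-lactamase reporter read by B/G FRET fluorescence after 2 hr substrate loading.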

Assay [20] has as its target Androgen receptor (Homo sapiens) (UniProt P10275). In words: qHTS assay to identify small molecule agonists of the androgen receptor (AR) signaling pathway in the presence of an antagonist (AID 1259381; calls by dose curve; also: nearly all actives have a fitted effect of over 15% in size). In a few lines:
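Plated MDA-kb2 cells (3,000/well) were pre-incubated 5hr, given nilutamide (3.0uM final) or buffer, then dosed with compounds in DMSO at 15 concentrations. Luciferase activity was quantified by luminescence after 16hr at 37C.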

Sequence of Estrogen receptor (Homo sapiens) (P03372 whole entry, looked up): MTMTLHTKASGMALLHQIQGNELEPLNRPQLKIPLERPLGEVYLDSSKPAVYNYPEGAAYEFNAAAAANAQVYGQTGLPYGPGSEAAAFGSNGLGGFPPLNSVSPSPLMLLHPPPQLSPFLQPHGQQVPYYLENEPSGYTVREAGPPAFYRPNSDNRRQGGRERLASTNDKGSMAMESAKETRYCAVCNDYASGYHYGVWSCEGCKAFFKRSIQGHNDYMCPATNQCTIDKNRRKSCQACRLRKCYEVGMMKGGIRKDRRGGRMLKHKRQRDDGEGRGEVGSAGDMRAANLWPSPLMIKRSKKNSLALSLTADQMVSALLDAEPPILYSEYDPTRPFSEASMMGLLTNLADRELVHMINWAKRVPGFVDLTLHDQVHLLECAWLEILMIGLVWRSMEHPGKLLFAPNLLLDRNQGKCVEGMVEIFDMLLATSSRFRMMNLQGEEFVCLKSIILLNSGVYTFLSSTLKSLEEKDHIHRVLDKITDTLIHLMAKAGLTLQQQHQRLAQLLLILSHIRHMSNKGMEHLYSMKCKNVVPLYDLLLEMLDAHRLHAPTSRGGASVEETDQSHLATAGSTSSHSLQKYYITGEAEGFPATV
Sequence of Progesterone receptor (Homo sapiens) (P06401 whole entry, looked up): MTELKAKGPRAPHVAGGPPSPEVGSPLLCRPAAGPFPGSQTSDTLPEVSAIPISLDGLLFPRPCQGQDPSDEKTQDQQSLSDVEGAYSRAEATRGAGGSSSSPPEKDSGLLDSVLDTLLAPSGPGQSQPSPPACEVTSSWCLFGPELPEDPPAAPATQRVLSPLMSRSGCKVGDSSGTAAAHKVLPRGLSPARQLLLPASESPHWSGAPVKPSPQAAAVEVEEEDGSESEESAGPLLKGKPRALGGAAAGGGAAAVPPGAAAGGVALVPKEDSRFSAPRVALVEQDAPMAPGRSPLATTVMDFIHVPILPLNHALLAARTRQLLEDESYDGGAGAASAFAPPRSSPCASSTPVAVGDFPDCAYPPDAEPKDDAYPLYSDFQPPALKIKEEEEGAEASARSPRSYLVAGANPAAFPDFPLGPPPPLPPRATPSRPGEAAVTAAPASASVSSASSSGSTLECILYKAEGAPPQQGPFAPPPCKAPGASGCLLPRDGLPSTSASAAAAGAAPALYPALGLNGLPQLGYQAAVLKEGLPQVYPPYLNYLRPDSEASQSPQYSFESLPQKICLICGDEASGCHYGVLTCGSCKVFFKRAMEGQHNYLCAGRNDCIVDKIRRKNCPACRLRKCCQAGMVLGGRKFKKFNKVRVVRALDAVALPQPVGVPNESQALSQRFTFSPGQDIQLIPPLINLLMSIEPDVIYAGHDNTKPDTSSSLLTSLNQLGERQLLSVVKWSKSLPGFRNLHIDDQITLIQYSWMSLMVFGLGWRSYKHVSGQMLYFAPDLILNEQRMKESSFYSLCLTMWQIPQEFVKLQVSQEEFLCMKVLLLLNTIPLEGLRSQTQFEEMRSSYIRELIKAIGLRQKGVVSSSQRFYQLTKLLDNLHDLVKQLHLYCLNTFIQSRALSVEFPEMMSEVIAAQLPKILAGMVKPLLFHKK
Sequence of Estrogen receptor beta (Homo sapiens) (Q92731 whole entry, looked up): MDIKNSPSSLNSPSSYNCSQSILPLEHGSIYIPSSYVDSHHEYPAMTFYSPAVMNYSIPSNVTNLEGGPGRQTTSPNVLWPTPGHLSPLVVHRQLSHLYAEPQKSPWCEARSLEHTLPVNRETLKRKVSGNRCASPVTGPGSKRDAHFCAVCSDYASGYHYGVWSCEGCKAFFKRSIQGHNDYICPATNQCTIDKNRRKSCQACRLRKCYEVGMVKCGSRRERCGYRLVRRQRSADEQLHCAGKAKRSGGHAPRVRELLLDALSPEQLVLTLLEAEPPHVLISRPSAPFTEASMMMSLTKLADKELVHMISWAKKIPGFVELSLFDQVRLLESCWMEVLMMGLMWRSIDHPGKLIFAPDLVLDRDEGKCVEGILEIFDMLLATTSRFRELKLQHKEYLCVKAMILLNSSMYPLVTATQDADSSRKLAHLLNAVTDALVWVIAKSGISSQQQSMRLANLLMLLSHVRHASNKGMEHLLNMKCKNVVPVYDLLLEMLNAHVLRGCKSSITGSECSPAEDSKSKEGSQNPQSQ
Sequence of Thyrotropin receptor (Homo sapiens) (P16473 whole entry, looked up): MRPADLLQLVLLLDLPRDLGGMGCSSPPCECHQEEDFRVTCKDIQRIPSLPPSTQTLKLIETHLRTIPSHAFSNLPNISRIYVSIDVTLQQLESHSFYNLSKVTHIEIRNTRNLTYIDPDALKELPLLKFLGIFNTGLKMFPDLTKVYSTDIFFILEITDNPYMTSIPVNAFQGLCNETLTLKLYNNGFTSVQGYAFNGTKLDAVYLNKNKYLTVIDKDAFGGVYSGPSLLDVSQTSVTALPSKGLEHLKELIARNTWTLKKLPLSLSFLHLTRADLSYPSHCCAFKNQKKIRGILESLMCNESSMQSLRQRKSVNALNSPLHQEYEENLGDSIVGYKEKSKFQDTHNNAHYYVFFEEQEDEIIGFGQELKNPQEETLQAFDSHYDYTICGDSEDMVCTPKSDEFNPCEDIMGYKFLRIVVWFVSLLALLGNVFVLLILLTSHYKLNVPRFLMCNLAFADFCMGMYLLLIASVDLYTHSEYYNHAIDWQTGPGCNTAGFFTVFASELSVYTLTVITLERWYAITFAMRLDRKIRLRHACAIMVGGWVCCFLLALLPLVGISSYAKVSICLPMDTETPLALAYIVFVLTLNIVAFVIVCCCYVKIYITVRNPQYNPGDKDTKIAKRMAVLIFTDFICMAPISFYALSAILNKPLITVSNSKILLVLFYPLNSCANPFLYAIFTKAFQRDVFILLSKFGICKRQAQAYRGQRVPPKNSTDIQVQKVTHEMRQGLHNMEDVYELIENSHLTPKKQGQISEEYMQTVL
Sequence of Thyrotropin-releasing hormone receptor (Homo sapiens) (P34981 whole entry, looked up): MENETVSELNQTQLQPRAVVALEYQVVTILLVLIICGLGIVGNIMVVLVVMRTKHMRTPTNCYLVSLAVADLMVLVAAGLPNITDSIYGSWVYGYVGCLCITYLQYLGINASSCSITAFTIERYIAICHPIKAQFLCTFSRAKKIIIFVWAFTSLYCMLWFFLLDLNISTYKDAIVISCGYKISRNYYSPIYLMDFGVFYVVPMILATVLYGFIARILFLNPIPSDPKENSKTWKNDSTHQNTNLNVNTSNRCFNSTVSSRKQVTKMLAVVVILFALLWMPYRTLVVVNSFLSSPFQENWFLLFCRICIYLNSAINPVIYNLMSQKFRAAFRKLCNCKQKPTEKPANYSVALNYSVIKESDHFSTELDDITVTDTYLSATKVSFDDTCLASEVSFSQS
Sequence of Androgen receptor (Homo sapiens) (P10275 whole entry, looked up): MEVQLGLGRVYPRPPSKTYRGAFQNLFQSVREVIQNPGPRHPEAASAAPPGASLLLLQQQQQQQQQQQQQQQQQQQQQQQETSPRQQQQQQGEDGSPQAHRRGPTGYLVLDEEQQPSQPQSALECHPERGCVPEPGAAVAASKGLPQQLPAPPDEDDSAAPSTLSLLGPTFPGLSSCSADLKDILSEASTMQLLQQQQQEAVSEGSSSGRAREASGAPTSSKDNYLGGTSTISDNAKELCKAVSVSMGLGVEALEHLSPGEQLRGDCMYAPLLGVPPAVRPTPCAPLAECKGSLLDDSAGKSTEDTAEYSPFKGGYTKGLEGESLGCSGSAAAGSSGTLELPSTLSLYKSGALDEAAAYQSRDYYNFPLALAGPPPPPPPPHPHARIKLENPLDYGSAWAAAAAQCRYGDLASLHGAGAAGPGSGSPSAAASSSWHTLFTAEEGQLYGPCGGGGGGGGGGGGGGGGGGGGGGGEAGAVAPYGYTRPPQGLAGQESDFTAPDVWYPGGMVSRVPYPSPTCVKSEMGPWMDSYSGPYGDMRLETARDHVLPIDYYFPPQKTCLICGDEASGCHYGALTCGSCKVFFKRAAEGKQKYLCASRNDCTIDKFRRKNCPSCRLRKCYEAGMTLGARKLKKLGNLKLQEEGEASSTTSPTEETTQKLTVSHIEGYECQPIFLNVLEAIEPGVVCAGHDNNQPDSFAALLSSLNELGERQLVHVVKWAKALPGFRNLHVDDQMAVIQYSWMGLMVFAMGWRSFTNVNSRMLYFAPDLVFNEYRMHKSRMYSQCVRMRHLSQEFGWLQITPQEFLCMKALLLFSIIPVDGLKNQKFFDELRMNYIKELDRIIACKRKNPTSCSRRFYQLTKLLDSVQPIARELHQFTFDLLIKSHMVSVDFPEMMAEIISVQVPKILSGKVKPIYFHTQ

As to `C=CC(C)(CCC=C(C)C)OC(=O)c1ccccc1N` (centres undefined), the Potency result in assay [1], in assay [2], in assay [3], in assay [4], in assay [6] and in assay [7] was “inactive” throughout. For the same compound, the Potency result in assay [8], in assay [9], in [10], in [11], in assay [12] and in [13] was “inactive” in each case. Moreover, the Potency entry in assay [14] is “inactive”. Further, the outcome in assay [5] and in assay [15] was inactive.
In the case of `O=C(O)C(Cl)(Cl)Br`, the Potency entry in assay [16], in assay [2], in assay [3], in assay [4], in assay [6] and in assay [7] was “inactive” each time. Moreover, the Potency result in [8], in assay [9], in assay [10], in assay [11], in assay [12] and in assay [13] was “inactive” throughout. For the same compound, in assay [14], the Potency result was “inactive”. For the same compound, the outcome in assay [5] and in [15] was inactive.
As for `CCOC(=O)c1cn2nc(OP(=S)(OCC)OCC)cc2nc1C`, the Potency entry in assay [16], in [2], in assay [3], in assay [4], in assay [17] and in assay [7] was “inactive” each time. Besides, the Potency result in [8], in assay [12] and in assay [13] was “inactive” in each case. Further, the outcome in assay [5] was inactive.
With `CCCC[N+](CCCC)(CCCC)CCCC`, the Potency result in assay [1], in assay [3], in assay [4], in assay [17], in [7] and in [8] was “inactive” throughout. Further, the Potency result in assay [9], in assay [10], in assay [11], in [12], in assay [13] and in assay [14] was “inactive” in each case. The call in [18] and in [15] was inactive.
Turning to `ClCc1ccccc1Cl`, the Potency result in [16], in assay [19], in assay [2], in assay [3], in [20] and in [4] was “inactive” in each case. The Potency result in assay [6], in assay [7], in assay [10], in assay [11], in [12] and in assay [13] was “inactive” in each case. Also, the result in assay [5] and in assay [18] was inactive.
Take `Clc1ccc2ccccc2c1`: the Potency result in assay [16], in assay [19], in assay [2], in [3], in assay [20] and in [4] was “inactive” each time. For the same compound, the Potency result in assay [17], in [6], in assay [7], in [8], in assay [9] and in assay [10] was “inactive” throughout. Besides, the Potency entry in assay [12], in [13] and in assay [14] was “inactive” each time. For the same compound, the compound was classed as inactive in assay [5] and in assay [15].
As to `C[Si](Cn1cncn1)(c1ccc(F)cc1)c1ccc(F)cc1`, the Potency result in assay [16], in [2], in assay [3], in [4], in [6] and in assay [7] was “inactive” each time. Moreover, the Potency entry in assay [10], in [12], in assay [13] and in assay [14] was “inactive” in each case. In addition, the outcome in [5], in [18] and in assay [15] was inactive. In addition, the Potency in assay [9] was 15.4 µM (active).
Regarding `C[C@H]1[C@@H]2Cc3ccc(O)cc3[C@@]1(C)CCN2C`, the Potency entry in [16], in assay [19], in assay [2], in assay [3], in assay [4] and in assay [6] was “inactive” each time. The Potency result in assay [7], in [8], in [9], in [11], in [12] and in assay [13] was “inactive” in each case. Further, in assay [14], the Potency entry was “inactive”. Also, the result in assay [18] and in [15] was inactive.
